Measurements published in the supplement of paper PMC10720658.
± gives the standard deviation of the averaged measurements.

tested on: AEK1 (Tb927.3.2440); test: percent reduction in TR-FRET probe signal relative to DMSO control; higher = stronger displacement of ATP-site probe (binding); details: 1 µM; incubation time 1 h

Point of comparison: `C=CC(=O)Nc1ccc2ncnc(Nc3ccc(OCc4cccc(F)c4)c(Cl)c3)c2c1.Cc1ccc(S(=O)(=O)O)cc1`, “percent reduction in TR-FRET probe signal” value 4.49 ± 7.8%. Against it:
- C[C@@H]1CCN(C(=O)CC#N)C[C@@H]1N(C)c1ncnc2[nH]ccc12 — within error, 5.48 ± 7.8%
- Cc1cc(Nc2ncc(Cl)c(Nc3ccccc3S(=O)(=O)C(C)C)n2)c(OC(C)C)cc1C1CCNCC1 — within error, -7.62 ± 8.9%
- CCN(CC)CCNC(=O)c1c(C)[nH]c(/C=C2\C(=O)Nc3ccc(F)cc32)c1C.O=C(O)C[C@H](O)C(=O)O [Sunitinib Malate] — within error, 14.7 ± 14%
- NC(=O)Nc1sc(-c2ccc(F)cc2)cc1C(N)=O — within error, 10.6 ± 8.8%
- N#Cc1c(Oc2ccc(F)c(NC(=O)Cc3cccc(C(F)(F)F)c3)c2)ccc2nc(NC(=O)C3CC3)sc12 — within error, 1.05 ± 9.1%
- Nc1cc(C(F)(F)F)c(-c2cc(N3CCOCC3)nc(N3CCOCC3)n2)cn1 [BKM120 (NVP-BKM120, Buparlisib)] — within error, 8.62 ± 16%
- CC[C@H](CO)Nc1nc(NCc2ccccc2)c2ncn(C(C)C)c2n1 [Roscovitine (Seliciclib,CYC202)] — within error, -4.47 ± 5.4%
- CCCCCCCCc1ccc(CCC(N)(CO)CO)cc1.Cl [Fingolimod (FTY720) HCl] — within error, -8.59 ± 6.3%
- Cc1cc(Nc2nc(N[C@@H](C)c3ccc(F)cc3)c(C#N)cc2F)n[nH]1 — higher, 56.3 ± 7.3%
- Cc1cc(F)c(Nc2ncnc3cc(OCc4ccccc4)ccc23)cc1O.Cl — higher, 29.8 ± 17%
- O=C1NC(=O)/C(=C/c2ccc3c(c2)OC(F)(F)O3)S1 — within error, -3.7 ± 5.9%
- O=C(c1ccc(F)c(F)c1Nc1ccc(I)cc1F)N1CC(O)([C@@H]2CCCCN2)C1 [Cobimetinib (GDC-0973, RG7420)] — within error, 2.36 ± 13%
- Cl.Cl.O=S(=O)(NCCNC/C=C/c1ccc(Br)cc1)c1cccc2cnccc12 — within error, 9.74 ± 13%
- Cc1ccc(F)c(NC(=O)Nc2ccc(-c3cccc4[nH]nc(N)c34)cc2)c1 [Linifanib (ABT-869)] — within error, 1.08 ± 12%
- N#CC[C@H](C1CCCC1)n1cc(-c2ncnc3[nH]ccc23)cn1 — higher, 22.6 ± 7.6%
- CS(=O)(=O)CCNCc1ccc(-c2ccc3ncnc(Nc4ccc(OCc5cccc(F)c5)c(Cl)c4)c3c2)o1 [Lapatinib] — within error, 6.42 ± 9.8%
- Cc1ccc(C(=O)Nc2cccc(C(F)(F)F)c2)cc1Nc1nc(-c2cccnc2)nc2c1cnn2C — within error, 1 ± 8.4%
- CS(=O)(=O)O.Cc1ccc(NC(=O)c2ccc(CN3CCN(C)CC3)cc2)cc1Nc1nccc(-c2cccnc2)n1 [Imatinib Mesylate (STI571)] — within error, 7.01 ± 21%
- Cc1cc(N2CCOCC2)cc2[nH]c(-c3c(NC[C@@H](O)c4cccc(Cl)c4)cc[nH]c3=O)nc12 — within error, 21.7 ± 13%
- OCCn1cc(-c2ccc3c(c2)CC/C3=N\O)c(-c2ccncc2)n1 — within error, -6.91 ± 7.5%
- CCN(CC)CCCC(C)Nc1ccnc2cc(Cl)ccc12.O=P(O)(O)O.O=P(O)(O)O (stereo unspecified) [Chloroquine Phosphate] — lower, -15.1 ± 5.7%
- COc1cc(C(=O)NC2CCN(C)CC2)ccc1Nc1ncc2c(n1)N(C1CCCC1)CC(F)(F)C(=O)N2C — within error, -5 ± 7%
- Cc1ccc2nc(NCCN)c3ncc(C)n3c2c1 — lower, -7.43 ± 3.5%
- O=C(Nc1cccnc1)c1cc(-c2ccnc(F)c2)ccc1OCc1ccccc1 — within error, -0.16 ± 3.2%
- Cl.Cl.OC(c1cc(-c2ccc(Cl)cc2)nc2ccccc12)C1CCCCN1 (stereo unspecified) [Vacquinol-1] — within error, -5.59 ± 3.7%
- O=C1NC(=O)C(c2cnc3ccccn23)=C1c1cn2c3c(cc(F)cc13)CN(C(=O)N1CCCCC1)CC2 — lower, -14.7 ± 8.7%
- C=CC(=O)Nc1cccc(Sc2nc(Nc3ccc(N4CCN(C)CC4)cc3)ncc2Cl)c1 — within error, 3.76 ± 18%
- Cn1ncc(Cl)c1-c1cc(C(=O)N[C@H](CN)Cc2ccc(F)c(F)c2)oc1Cl — higher, 33.2 ± 9.4%
- O=c1c(O)c(-c2ccc(O)c(O)c2)oc2cc(O)cc(O)c12 [Quercetin] — within error, 8.35 ± 5.3%
- CO[C@H]1C[C@@H]2CC[C@@H](C)[C@@](O)(O2)C(=O)C(=O)N2CCCC[C@H]2C(=O)O[C@H]([C@H](C)C[C@@H]2CC[C@@H](O)[C@H](OC)C2)CC(=O)[C@H](C)/C=C(\C)[C@@H](O)[C@@H](OC)C(=O)[C@H](C)C[C@H](C)/C=C/C=C/C=C/1C [Rapamycin (Sirolimus)] — lower, -8.37 ± 4.2%
